Assay results as given in the supplement of paper PMC4466140.

Each binder was assayed against AgAbp1 (assay: SPOT peptide array binding signal intensity (averaged, normalized) (arbitrary units (background-subtracted, floor 0; scale differs between SH3 domains)); higher = stronger binding of the SH3 domain to the peptide).
In short: (§1)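 Binding signal refers to normalized, background-subtracted spot intensity averaged over replicates, expressed in arbitrary units that differ between domains. GST-fused SH3 domains from four yeast species were incubated at 10 μg/ml overnight at 4°C on cellulose membranes of synthetic 15-mer peptides with cysteines replaced by serines. Bound protein was detected with anti-GST antibody, an HRP anti-mouse secondary and luminol, and quantified with Genespotter.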

Row | Binder | SPOT peptide array binding signal intensity
1 | HAPPLPPTAPPPPSL | ≤ 0

Each binder was assayed against AgBbc1 in the same assay as above.
In short: as §1

Row | Binder | SPOT peptide array binding signal intensity
2 | HAPPLPPTAPPPPSL | ≤ 0

Each binder was assayed against AgBem1-D1 in the same assay as above.
In short: as §1

Row | Binder | SPOT peptide array binding signal intensity
3 | HAPPLPPTAPPPPSL | ≤ 0

What follows are binders tested against AgBzz1-D1 in the same assay as above.
In short: as §1

Row | Binder | SPOT peptide array binding signal intensity
4 | HAPPLPPTAPPPPSL | ≤ 0

Each binder was assayed against AgBzz1-D2 in the same assay as above.
In short: as §1

Row | Binder | SPOT peptide array binding signal intensity
5 | HAPPLPPTAPPPPSL | ≤ 0

What follows are binders tested against AgCyk3 in the same assay as above.
In short: as §1

Row | Binder | SPOT peptide array binding signal intensity
6 | HAPPLPPTAPPPPSL | ≤ 0

Each binder was assayed against AgFus1 in the same assay as above.
In short: as §1

Row | Binder | SPOT peptide array binding signal intensity
7 | HAPPLPPTAPPPPSL | ≤ 0

These binders were tested against AgHof1 in the same assay as above.
In short: as §1

Row | Binder | SPOT peptide array binding signal intensity
8 | HAPPLPPTAPPPPSL | 26.5

These binders were tested against AgHse1 in the same assay as above.
In short: as §1

Row | Binder | SPOT peptide array binding signal intensity
9 | HAPPLPPTAPPPPSL | ≤ 0

Each binder was assayed against AgLsb1 in the same assay as above.
In short: as §1

Row | Binder | SPOT peptide array binding signal intensity
10 | HAPPLPPTAPPPPSL | ≤ 0

Each binder was assayed against AgLsb4 in the same assay as above.
In short: as §1

Row | Binder | SPOT peptide array binding signal intensity
11 | HAPPLPPTAPPPPSL | ≤ 0

The binders below were run against AgMyo5 in the same assay as above.
In short: as §1

Row | Binder | SPOT peptide array binding signal intensity
12 | HAPPLPPTAPPPPSL | 2230

What follows are binders tested against AgNbp2 in the same assay as above.
In short: as §1

Row | Binder | SPOT peptide array binding signal intensity
13 | HAPPLPPTAPPPPSL | ≤ 0

Each binder was assayed against AgRvs167 in the same assay as above.
In short: as §1

Row | Binder | SPOT peptide array binding signal intensity
14 | HAPPLPPTAPPPPSL | ≤ 0

Each binder was assayed against AgSho1 in the same assay as above.
In short: as §1

Row | Binder | SPOT peptide array binding signal intensity
15 | HAPPLPPTAPPPPSL | ≤ 0

The binders below were run against AgSla1-D1-D2 in the same assay as above.
In short: as §1

Row | Binder | SPOT peptide array binding signal intensity
16 | HAPPLPPTAPPPPSL | ≤ 0

Each binder was assayed against AgSla1-D3 in the same assay as above.
In short: as §1

Row | Binder | SPOT peptide array binding signal intensity
17 | HAPPLPPTAPPPPSL | ≤ 0

Each binder was assayed against CaAbp1-D1 in the same assay as above.
In short: as §1

Row | Binder | SPOT peptide array binding signal intensity
18 | HAPPLPPTAPPPPSL | ≤ 0

What follows are binders tested against CaAbp1-D2 in the same assay as above.
In short: as §1

Row | Binder | SPOT peptide array binding signal intensity
19 | HAPPLPPTAPPPPSL | 2

What follows are binders tested against CaBbc1 in the same assay as above.
In short: as §1

Row | Binder | SPOT peptide array binding signal intensity
20 | HAPPLPPTAPPPPSL | ≤ 0

Each binder was assayed against CaBem1-D1 in the same assay as above.
In short: as §1

Row | Binder | SPOT peptide array binding signal intensity
21 | HAPPLPPTAPPPPSL | ≤ 0

The binders below were run against CaBzz1-D1 in the same assay as above.
In short: as §1

Row | Binder | SPOT peptide array binding signal intensity
22 | HAPPLPPTAPPPPSL | 2

The binders below were run against CaBzz1-D2 in the same assay as above.
In short: as §1

Row | Binder | SPOT peptide array binding signal intensity
23 | HAPPLPPTAPPPPSL | 6

Each binder was assayed against CaCyk3 in the same assay as above.
In short: as §1

Row | Binder | SPOT peptide array binding signal intensity
24 | HAPPLPPTAPPPPSL | ≤ 0

Each binder was assayed against CaFus1 in the same assay as above.
In short: as §1

Row | Binder | SPOT peptide array binding signal intensity
25 | HAPPLPPTAPPPPSL | ≤ 0

What follows are binders tested against CaHof1 in the same assay as above.
In short: as §1

Row | Binder | SPOT peptide array binding signal intensity
26 | HAPPLPPTAPPPPSL | ≤ 0

Each binder was assayed against CaHse1 in the same assay as above.
In short: as §1

Row | Binder | SPOT peptide array binding signal intensity
27 | HAPPLPPTAPPPPSL | 1.5

These binders were tested against CaLsb1 in the same assay as above.
In short: as §1

Row | Binder | SPOT peptide array binding signal intensity
28 | HAPPLPPTAPPPPSL | ≤ 0

These binders were tested against CaLsb4 in the same assay as above.
In short: as §1

Row | Binder | SPOT peptide array binding signal intensity
29 | HAPPLPPTAPPPPSL | ≤ 0

What follows are binders tested against CaMyo5 in the same assay as above.
In short: as §1

Row | Binder | SPOT peptide array binding signal intensity
30 | HAPPLPPTAPPPPSL | 792

The binders below were run against CaNbp2 in the same assay as above.
In short: as §1

Row | Binder | SPOT peptide array binding signal intensity
31 | HAPPLPPTAPPPPSL | ≤ 0

What follows are binders tested against CaRvs167 in the same assay as above.
In short: as §1

Row | Binder | SPOT peptide array binding signal intensity
32 | HAPPLPPTAPPPPSL | ≤ 0

The binders below were run against CaRvs167-3 in the same assay as above.
In short: as §1

Row | Binder | SPOT peptide array binding signal intensity
33 | HAPPLPPTAPPPPSL | ≤ 0

The binders below were run against CaSho1 in the same assay as above.
In short: as §1

Row | Binder | SPOT peptide array binding signal intensity
34 | HAPPLPPTAPPPPSL | ≤ 0

These binders were tested against CaSla1-D1-D2 in the same assay as above.
In short: as §1

Row | Binder | SPOT peptide array binding signal intensity
35 | HAPPLPPTAPPPPSL | ≤ 0

These binders were tested against CaSla1-D3 in the same assay as above.
In short: as §1

Row | Binder | SPOT peptide array binding signal intensity
36 | HAPPLPPTAPPPPSL | ≤ 0

These binders were tested against ScAbp1 in the same assay as above.
In short: as §1

Row | Binder | SPOT peptide array binding signal intensity
37 | HAPPLPPTAPPPPSL | ≤ 0
